Data reported in PubChem BioAssay AID504882 (Broad Institute, 2011).
Hit rate of the full screen: of about 1,200 compounds, about 290 (24%) were called active. About 9% were inconclusive and are not listed. The rule behind the calls is not given here. Only a sample is shown. Results with a measured potency or affinity are listed apart.

assay: cytotoxicity in EBV lymphoblastoid cells, dose response, cytotoxicity control, cell-based, plate reader, cherry-picks, set 2 (AID 504882); settings: EBV lymphoblastoid cells (LCL) viability; series mostly up to 19.5 µM

| SMILES | outcome |
| --- | --- |
| O=C(O)c1ccc(-n2cncn2)c([N+](=O)[O-])c1 | inactive |
| O=c1c([N+](=O)[O-])cn(Cc2ccccc2)c(=O)n1Cc1ccccc1 | inactive |
| COc1cc(C(c2sc3nc(C)nn3c2O)N2CCc3ccccc3C2)cc(OC)c1OC (centres undefined) | inactive |
| COc1cccc(C2Nc3ccc4ccccc4c3C3=C2C(=O)CC(C)(C)C3)c1OCC(=O)O (centres undefined) | inactive |
| Cc1c(C=O)c2ccccn2c1C(=O)c1ccccc1Cl | inactive |
| Clc1ccc(-c2nnc(NC3=NCCCCC3)o2)cc1 | inactive |
| C[C@@H](OC(=O)c1[nH]cnc1C(=O)N1CCc2ccccc2C1)c1ccccc1 | inactive |
| COc1ccc(CCNC(=O)CSC(=O)c2ccccc2)cc1OC | inactive |
| O=C(O)c1cn2c3c(ccc(Cl)c3c1=O)OCC2 | inactive |
| CCCCN1C2CCCC1CC(NC(=O)C1CCCCC1)C2 (centres undefined) | inactive |
| O=C(NCc1ccco1)C1CC(=O)N(c2cccc(Cl)c2)C1 (centres undefined) | inactive |
| O=C(COC(=O)c1ccc(S(=O)(=O)NCc2ccco2)cc1)Nc1ccc(Cl)cn1 | inactive |
| COc1ccc(-n2cc(C(=O)c3ccccc3O)cn2)cc1 | inactive |
| CCc1ccc(/C=C2\SC(=S)N(CCCC(=O)NC3=NCCS3)C2=O)cc1 | inactive |
| COc1cccc(C(=O)N2CCN(c3nc4cc(C)cc(C)c4cc3C#N)CC2)c1 | inactive |
| CCCSc1ccc([C@@H]2[C@H]3C(=O)N(C)C(=O)[C@H]3[C@]3(C(=O)OC)CCCN23)cc1OC | inactive |
| CCCn1c(C)cc(C(=O)CN2C(=O)c3ccccc3S2(=O)=O)c1C | inactive |
| CCSc1nnc(NC(=O)CSc2nnc(-c3c[nH]c4ccccc34)n2CC)s1 | inactive |
| CC(=O)c1ccccc1OCC(=O)Nc1cccc(S(=O)(=O)N2CCCC2)c1 | inactive |
| O=C(CCCN1C(=O)[C@H]2CC=CC[C@H]2C1=O)NCc1nc(-c2ccc(Cl)cc2)no1 | inactive |
| Cc1cccc(-n2c(O)c(C=Nc3c(C)n(C)n(-c4ccccc4)c3=O)c3ccccc3c2=O)n1 | inactive |
| COC(=O)C1=C(C)N(c2cc(C)cc(C)c2)/C(=C/c2ccc(O)cc2)C1=O | inactive |
| COc1cc(N)c(Cl)cc1C(=O)NC1CCN(Cc2ccccc2)CC1 | inactive |
| Cc1cccc(Nc2nc(Cl)ncc2F)c1C | inactive |
| Cc1ccccc1C(=O)N1CCN(c2ccc(NC(=O)c3cccs3)cc2)CC1 | inactive |
| COc1cc(OC)cc(C(=O)N[C@H](C(=O)OCC(=O)c2ccc(C)c([N+](=O)[O-])c2)C(C)C)c1 | inactive |

| SMILES | outcome |
| --- | --- |
| CCOC(=O)Oc1c(OC)cc(C(=O)O[C@@H]2C[C@@H]3CN4CCc5c([nH]c6cc(OC)ccc56)[C@H]4C[C@@H]3[C@H](C(=O)OC)[C@H]2OC)cc1OC | inactive |
| CCOC(=O)c1nc(NCc2ccccc2F)c2ccccc2n1 | inactive |
| CCOC(=O)c1cc(-c2ccccc2)n(CC(=O)Nc2cccc(OC)c2)c1C | inactive |
| COCCn1c(C)cc(C(=O)COc2ccc(C)nc2[N+](=O)[O-])c1C | inactive |
| COC(=O)c1[nH]c2ccc(C)cc2c1NC(=O)NC1CCCCC1 | inactive |
| CN(CC(=O)Nc1cccnc1)S(=O)(=O)c1ccc(Br)cc1 | inactive |
| COc1cc(C2CC(=O)N3CN(Cc4ccccc4)CSC3=C2C#N)ccc1OCc1ccccc1 (centres undefined) | inactive |
| COc1ccccc1OCc1ccc(C(=O)c2ccccc2)cc1 | inactive |
| O=C(O)C1CC(=O)N(c2ccc(Br)cc2)C1 (centres undefined) | inactive |
| CNS(=O)(=O)c1cccc(C(=O)OCC(=O)c2ccc3c(c2)OCCO3)c1 | inactive |
| COc1ccc(OC)c2[nH]c(=O)c(CCNC(=O)c3ccc(S(=O)(=O)N(C)C)cc3)cc12 | inactive |
| O=C(N/N=C(/CC(=O)c1cccs1)C(F)(F)F)c1ccc(O)cc1 | inactive |
| CCC(C)[C@H](NC(=O)NCc1cccnc1)C(=O)OC (some centres undefined) | inactive |
| Cc1cccc(C)c1NC(=O)CN(C)C(=O)c1ccc(-c2cccc(C(F)(F)F)c2)o1 | inactive |
| O=C(CN1C(=O)c2ccccc2S1(=O)=O)c1ccc(F)c(F)c1 | inactive |
| COc1ccc(-n2c(SCC(=O)Nc3ccc4c(c3)OCO4)nc3c(c2=O)SCC3)cc1 | inactive |
| Cc1ccnc(NC(=O)CCC(=O)c2cccs2)c1 | inactive |
| COc1ccc(C(=O)Nn2c(SCC(=O)NC3CCCCC3)nc3ccccc3c2=O)cc1 | inactive |
| NC(=O)CC(NC(=O)c1ccccc1)c1ccc(NC2CCN(Cc3ccccc3)CC2)c([N+](=O)[O-])c1 (centres undefined) | inactive |
| Cc1cccc(Cn2cc(SCC(=O)Nc3nccs3)c3ccccc32)c1 | inactive |
| COC(=O)c1c(O)ccc(Oc2ccccc2)c1C(=O)OC | inactive |
| COc1ccc2oc(C(=O)NCCc3ccccc3)c(C)c2c1 | inactive |
| COc1ccc(-n2c(SCC(=O)Nc3cc(C)on3)nc3c(c2=O)SCC3)cc1 | inactive |
| Cc1ccc(-n2ccc(=O)c(C(=O)Nc3ccc(S(=O)(=O)N4CCOCC4)cc3)n2)cc1 | inactive |
| O=C1c2ccccc2C(Nc2cccnc2)N1Cc1ccccc1 (centres undefined) | inactive |
| COc1cc(/C=N/NC(=O)c2cccc(S(=O)(=O)N3CCOCC3)c2)cc(OC)c1O | inactive |

| SMILES | outcome |
| --- | --- |
| COc1cc(C(=S)N2CCOCC2)cc(OC)c1OC(=O)c1ccc(F)cc1 | inactive |
| O=C(NOCc1ccccc1)c1ccc(Cl)cc1Cl | inactive |
| C[C@H]1C[C@H]2[C@@H]3CCC4=CC(=O)C=C[C@]4(C)[C@@]3(F)[C@@H](O)C[C@]2(C)[C@@]1(O)C(=O)CO | inactive |
| CC1CCC(NC(=O)CC2Oc3ccccc3NC2=O)CC1 (centres undefined) | inactive |
| O=C1CN(C(=O)c2ccc(F)c(S(=O)(=O)N3CCOCC3)c2)c2ccccc2N1 | inactive |
| CC(C)c1nnc(NC(=O)c2ccc(N3C(=O)CCC3=O)cc2)s1 | inactive |
| COc1cc2c(cc1OC)-c1cc(Nc3ccc4c(c3)OCCO4)nc(=O)n1CC2 | inactive |
| CCCC(=O)NCCCc1nc2ccccc2[nH]1 | inactive |
| COc1cccc(C(=O)Nc2nc3ccccc3[nH]2)c1 | inactive |
| COc1ccccc1C=NN=Cc1ccccc1O | inactive |
| CCc1ccc(-c2nnn(CCC(=O)OC)n2)cc1 | inactive |
| COc1cccc(C(=O)CC(=O)C(=O)Nc2ccc(C)cc2Cl)c1 | inactive |
| CCc1ccc(/C=C/C(=O)C2C(=O)c3ccccc3C2=O)cc1 | inactive |
| O=C(OCc1ccccc1F)c1cc2ccccc2cc1O | inactive |
| CCS(=O)(=O)c1nnnn1-c1ccccc1S(C)(=O)=O | inactive |
| C[C@H](NC(=O)N1CCn2c1nc1ccccc12)C(=O)NCC1CCCO1 (some centres undefined) | inactive |
| CCOC(=O)c1ccc(NC(=S)N2CCSC2c2ccc(OC)cc2)cc1 (centres undefined) | inactive |
| COC(=O)c1[nH]c2cccc(C)c2c1NC(=O)CN1CCCc2ccccc21 | inactive |
| CC(C)(C)c1nc2c(s1)CCc1onc(-c3ccc(Br)cc3)c1-2 | inactive |
| Cc1nc2sc(C(N)=O)c(N)c2c2c1CCCC2 | inactive |
| O=C(Nc1ccc(Cl)cc1)c1ccco1 | inactive |
| O=C(Nc1ccc2c(c1)nc1n2CCSC1)c1ccco1 | inactive |
| CCOC(=O)C1=C(O)/C(=C/c2ccc(CNC(=O)C(=O)Nc3ccc(C)cc3)o2)N=C1C | inactive |
| Nc1cc(=O)[nH]c(SCCSc2cc(Cl)ccc2Cl)n1 | inactive |
| CC(C)(C)c1cc(C(=O)NNC(=O)Nc2cccc(Cl)c2)n(Cc2ccccc2)n1 | inactive |
| CC(=O)O[C@]1(C(C)=O)CC[C@H]2[C@@H]3C=C(C)C4=CC(=O)CC[C@@H]4[C@H]3CC[C@@]21C | inactive |

| SMILES | outcome |
| --- | --- |
| O=C(O)c1ccccc1Nc1cccc(OCc2ccc3ccccc3n2)c1 | inactive |
| c1ccc2c3c([nH]c2c1)C(C1CCCCC1)N(Cc1ncc[nH]1)CC3 (centres undefined) | inactive |
| O=C1c2ccccc2C(Nc2ccc(Cl)cc2)N1CCN1CCOCC1 (centres undefined) | inactive |
| Brc1ccc(-c2csc(N3CCCCCC3)n2)cc1 | inactive |
| COc1cc(/C=C2\SC(=S)N(NC(=O)c3ccncc3)C2=O)ccc1O | inactive |
| CCc1nnc(NC(=O)c2cc(S(=O)(=O)N3CCN(CC)CC3)ccc2Cl)s1 | inactive |
| COc1cc2c(=O)n(CC3CCCO3)c(=O)n(CC(=O)Nc3cccc(Cl)c3)c2cc1OC (centres undefined) | inactive |
| COc1ccc(NC(=O)N(CCN2CCCC2)Cc2cc3cc(OC)c(OC)cc3[nH]c2=O)cc1 | inactive |
| Cc1cccc(C)c1NC(=O)CN(C)CC(=O)Nc1ccccc1Oc1ccccc1 | inactive |
| Cc1ccc(C(=O)Nc2ccc3ncccc3c2)cc1 | inactive |
| O=C(O)c1c2c(nc3ccccc13)/C(=C/c1ccc(O)cc1)CC2 | inactive |
| CSc1nc(C)cc(C)c1C#N | inactive |
| CC1(C)CN(Cc2ccccc2)C(=O)[C@H]1CC(=O)Nc1ccccc1 | inactive |
| O=C(Cc1cccc2ccccc12)Nc1ccc(-c2cc3ccccc3oc2=O)cc1 | inactive |
| NC(=O)c1sc2nccc(Nc3ccccc3)c2c1N | inactive |
| CCCCCC(=O)N1CCN(c2ccc(C(C)=O)cc2F)CC1 | inactive |
| COc1ccc(C(c2c(C)n(C)n(-c3ccccc3)c2=O)c2c(C)n(C)n(-c3ccccc3)c2=O)c(OC)c1OC | inactive |
| CC(C)C(=O)Nc1ccc(C(=O)N/N=C/c2cc(Br)cc(Br)c2O)cc1 | inactive |
| CCSc1nc2ccc(OC)cc2cc1C#N | inactive |
| COc1ccccc1C(=O)Nc1c[nH]c(=O)[nH]c1=O | inactive |
| CN1OC[C@@H]2CN[C@H](c3ccc(-c4cc5ccccc5o4)cc3)C[C@@H]21 | inactive |
| O=C(O)CN1C(=O)/C(=C\c2ccccc2OCc2ccc(Cl)cc2Cl)SC1=S | inactive |
| S=C(N/N=C/c1ccc2ncccc2c1)Nc1cccnc1 | inactive |
| COc1cc(/C=N/NC(=S)Nc2cccc(C(=O)O)c2)ccc1O | inactive |
| OCCN(CCO)CC(O)COCCC12CC3CC(CC(C3)C1)C2 (centres undefined) | inactive |
| O=C(Nc1cnc2ccccn2c1=O)c1ccc(Cl)cc1Cl | inactive |
